Sm TGR block: S. mansoni TGR enzyme inhibition; Q962Y6; purified TGR, DTNB reduction, TNB absorbance 405 nm; Potency, µM (doses to about 114 µM), for inactives: at the top dose activity change, negative = inhibition, actives largely listed as inhibitors; 360,000 tested, 3% active; AID 485364; also: nearly all actives have a fitted effect of over 60% in size
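First, TGR (20 nM dispensed) and NADPH were mixed with compound. Second, a 15 min room-temperature incubation followed. Third, further NADPH and then DTNB were added to start the reaction. Finally, TNB absorbance was monitored kinetically.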
AmpC detergent: AmpC beta-lactamase inhibition with detergent present; P00811; AmpC hydrolysis of nitrocefin, absorbance 480 nm, 0.01% Triton; Potency, µM (highest dose often 114 µM), for inactives: at the highest dose activity change, negative = inhibition, usual class: inhibitors; 370,000 tested, 0.041% active;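 also: 0% = no-compound wells and -100% = no-enzyme wells; nearly all actives have a fitted effect of over 25% in size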
Target sequence (P00811 whole entry, looked up): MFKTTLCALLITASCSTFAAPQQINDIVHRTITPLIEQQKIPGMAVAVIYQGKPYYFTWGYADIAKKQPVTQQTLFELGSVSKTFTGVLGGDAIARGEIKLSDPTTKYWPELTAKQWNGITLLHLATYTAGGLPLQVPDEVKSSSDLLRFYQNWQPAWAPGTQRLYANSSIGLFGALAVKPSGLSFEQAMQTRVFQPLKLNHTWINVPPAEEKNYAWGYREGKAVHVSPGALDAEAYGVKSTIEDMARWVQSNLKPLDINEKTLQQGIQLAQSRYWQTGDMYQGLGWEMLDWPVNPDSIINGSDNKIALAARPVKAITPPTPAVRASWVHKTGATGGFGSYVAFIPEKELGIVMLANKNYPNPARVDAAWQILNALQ
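20 mM phosphate pH 7.0 + 0.01% (detergent screen) or 0.0001% Triton X-100; 5.3 nM AmpC reagent; cpd preinc 15 min RT; nitrocefin (800 uM stock) to start; A480 q20 s × 4 min; Activity was normalised to no-enzyme and no-compound control wells.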
Giardia FBPA inh: Giardia lamblia aldolase inhibition; purified Giardia FBPA; A8B2U2; 290,000 tested, 0.71% active; AID 2451; Potency, µM (top dose mostly 59.6 µM), for inactives: top-dose activity, negative = inhibition, usual class: inhibitors; also: nearly all actives have a fitted effect of over 55% in size
Target sequence (A8B2U2 whole entry, looked up): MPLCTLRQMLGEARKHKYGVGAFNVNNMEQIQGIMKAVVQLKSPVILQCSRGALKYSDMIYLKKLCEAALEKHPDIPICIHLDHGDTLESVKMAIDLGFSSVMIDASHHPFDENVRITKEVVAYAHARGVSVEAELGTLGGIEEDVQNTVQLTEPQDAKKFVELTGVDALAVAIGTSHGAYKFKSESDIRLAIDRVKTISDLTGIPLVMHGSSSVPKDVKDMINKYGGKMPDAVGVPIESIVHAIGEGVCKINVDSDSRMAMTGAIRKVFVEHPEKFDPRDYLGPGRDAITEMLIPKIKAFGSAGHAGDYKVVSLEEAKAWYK
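40 nM FBPA preincubated 10 min at RT with compound (up to 57.5 uM final), then substrate plus GAPDH/TPI/NAD/arsenate coupling and diaphorase/resazurin added. Fluorescence read after 20 min at RT, 525/598 nm.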
AmpC no deterg: inhibitors of E. coli AmpC beta-lactamase without detergent; AmpC nitrocefin hydrolysis, absorbance 480 nm, 0.0001% Triton; Potency, µM (highest dose often 57.1 µM), inactives show top-dose activity change, negative = inhibition, most hits filed as inhibitors; 330,000 tested, 0.52% active; P00811; AID 485341;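 also: plate controls were no compound for no effect and no enzyme for full effect; nearly all actives have a fitted effect of over 20% in size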
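AmpC (5.3 nM in the dispensed reagent) in 20 mM phosphate pH 7.0 with 0.01% (detergent screen) or 0.0001% Triton X-100 was preincubated with compounds for 15 min at room temperature. Nitrocefin was then added from an 800 uM solution, and hydrolysis was followed at 480 nm.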
Numbers without * were called inactive; ? = inconclusive; . = not tested or not shown; [ ] = dose if it differs, or a comment. Hits are enriched below; roughly 3.6% of the tested compounds scored in any of these assays. Calls follow the shape of the dose curve; as a rule, active = well fitted curve in the direction sought with a large enough effect; inconclusive = small, poorly fitted or top-dose-only effect, or another doubt; inactive = no such curve, though single readings can be large; an effect the other way counts as inactive or inconclusive. Unless noted, % is scaled to controls: 0 for no effect and ±100 for the full control effect; potency is read from the fitted curve at half-maximal effect.

SMILES | Sm TGR block | AmpC detergent | Giardia FBPA inh | AmpC no deterg
COc1ccc(C2(CNC(=O)/C=C\c3ccco3)CCCC2)cc1OC | 3.2µM* | -4% | -14% | 78%
CCOC(=O)N1CCN(c2cc3[nH]c(=S)[nH]c3cc2F)CC1 | -19% | ? | -5% | -3%
COc1cccc(CNC(=O)C2CCN(S(=O)(=O)c3cn(C)cn3)CC2)c1 | -1% | 0% | . | .
CCS(=O)(=O)n1nc(-c2ccco2)nc1SC | ? | -13% | 28µM* | .
COc1cccc(N2C(=O)CC(Sc3nc(C)cc(C)n3)C2=O)c1 (stereo not given) | -20% | ? | 5% | -6%
CS(=O)(=O)Nc1ccc(C(=O)NCCSCc2ccco2)cc1 | ? | -4% | 1% | ?
c1ccc(CCN=C2CCCc3c2[nH]c2ccccc32)cc1 | 56µM* | -1% | -5% | -25%
CC1(c2ccccc2)NC(=O)N(CC(=O)N(c2ccccc2)C2CCS(=O)(=O)C2)C1=O (stereo not given) | . | . | . | 10%
Nc1ccccc1O | ? | 3% | . | -8%
CCC(=O)N1CCN(CCN=CC2=C(O)CC(C)(C)CC2=O)CC1 | 45µM* | 0% | 5% | -3%
CCc1ccc(-c2[nH]nc3nc(-c4ccc(OC)cc4)cc(C(=O)NCCCOC)c23)cc1 | 11% | 1% | . | .
Fc1ccc(C2=CC(c3ccco3)n3ncnc3N2)cc1 (stereo not given) | ? | -14% | -16% | -24%
COc1ccc(C2OC34CCCCC3C(C#N)(C#N)C2(C#N)C(=N)O4)cc1 (stereo not given) | 40µM* | -10% | -27% | -45%
COc1ccc(-c2cc(C(F)F)n3ncc(C(=O)N4CCN(C(=O)c5ccco5)CC4)c3n2)cc1 | 28µM* | -20% | 5% | 189%
COCCCNC(=S)N(Cc1cccnc1)Cc1ccc(OC)c(OC)c1 | -15% | -12% | 2% | 8%
Cc1cc(C)nc(Sc2ncnc(N)c2[N+](=O)[O-])n1 | 4µM* | -3% | -9% | 2%
O=C(O)C1Cc2ccccc2CN1C(=O)c1ccco1 (stereo not given) | ? | -15% | -3% | -16%
Cc1ccc(SCC(=O)OCC(=O)N(CCC#N)c2ccccc2)cc1C | ? | 0% | . | 26%
COc1ccc(/C=N/N=C2/CC(C)(C)Cc3n[nH]c(=O)cc32)cc1 | 13µM* | -2% | ? | -16%
Cc1c(CNCCc2ccc(Cl)cc2)c(C(=O)O)c(C)n1-c1ccccc1 | 11µM* | 3% | 6% | 50%
COc1ccccc1-c1nnc(SCC(=O)c2ccc(Cl)cc2)n1-c1ccccc1 | 9% | 1% | . | .
CC(C)CCn1c(=O)c2ccccc2n2c(CCl)nnc12 | 3.2µM* | -4% | 0% | -18%
COc1cc2c(cc1OC)C1O[C@](CCCCN3C(=O)c4ccccc4C3=O)(C2)Oc2c1c(=O)oc1ccc(F)cc21 | 2.5µM* | -6%[22.9 µM] | ? | -28%[11.4 µM]
Cc1nc2sccn2c(=O)c1S(=O)(=O)N1CCN(c2cccc(Cl)c2)CC1 | 0% | -10% | 5% | -17%
CCC(=O)N1CCN(c2ccccc2NC(=S)NC(=O)c2ccco2)CC1 | -33% | -10% | . | 170%
SMILES | Sm TGR block | AmpC detergent | Giardia FBPA inh | AmpC no deterg
C#Cc1ccc([C@H]2C=C(C(=O)N3CCN(Cc4ccccc4)CC3)O[C@@H](OCc3ccc(CO)cc3)C2)cc1 | 45µM* | -4% | -4% | 75%
CCOc1cc(C(=O)Nn2cnnc2)cc(OCC)c1OCC | -2% | -14% | 4% | -13%[11.4 µM]
Cc1ccc(N(C(=O)c2csnn2)C(C(=O)NC2CCCCC2)c2ccccn2)cc1C (stereo not given) | -4% | -10% | -3% | 20%
Cc1cc(=O)n(CC(=O)O)c2ccccc12 | 13% | 5% | 1% | -15%
CCNc1ccc(Br)cc(C(=O)/C=C/c2c(Cl)cccc2Cl)c1=O | 0.89µM* | 0% | ? | -59%
Cc1ccc(OCC(=O)Nc2cccc(S(=O)(=O)N3CCCCCC3)c2)c([N+](=O)[O-])n1 | -12% | -13% | -3% | -1%
Cc1ccc(C)c(N2CCN(C(=O)CS(=O)(=O)c3cccc4nsnc34)CC2)c1 | -23% | -10% | . | .
Cc1ccc(SCC(c2ccccc2)N2CCN(CC(C)C)CCC2=O)cc1 (stereo not given) | . | . | 20% | .
COCCn1c(SCc2cccnc2)nnc1-c1ccco1 | 28µM* | -8% | 0% | -16%
C=C1C(=O)O[C@@H]2C[C@@H](C)[C@@H]3C=CC(=O)[C@@]3(C)[C@@H](O)[C@H]12 | 25µM* | 1% | 5% | -15%
COc1cc(/C=C/C(=O)O)cc(S(=O)(=O)NCCCO)c1OC | -3% | -1% | 1% | -23%
Cc1ccc(/C=C/C(=O)N2CCN(S(=O)(=O)c3cccs3)CC2)o1 | 8.9µM* | 0% | -4% | 3%
c1ccc(-c2cccc(N3CCC4(CCNCC4)CC3)c2)cc1 | . | . | 10% | .
Cc1cccc(CNc2cc(-c3ccc(C(=O)N(C)C)cc3)ncn2)c1 | . | . | -6% | .
CN(C)c1ccc(/C=N/NC2=NS(=O)(=O)c3ccccc32)cc1 | 11% | -7% | ? | -21%
Clc1nc(CN2CCCCC2)nc2sc3c(c12)CCCC3 | 20µM* | -3% | 1% | -14%
NCCSC1CC(=O)N(Cc2ccc(F)cc2)C1=O (stereo not given) | 7.9µM* | -13% | 2% | -22%
Cc1ccc(C2C=C(c3ccccc3)Nc3nc(NS(=O)(=O)c4ccccc4)nn32)cc1 (stereo not given) | 35µM* | 25% | . | .
COc1ccc(-c2nc(S(=O)(=O)c3ccc(C)cc3)c(N3CCCC3)o2)cc1 | 2µM* | ? | -10% | -5%
CCOC(=O)C1CCCN(C(=O)c2ccc(-c3ccc([N+](=O)[O-])cc3)o2)C1 (stereo not given) | 6.3µM* | -20% | . | -1%
CN1c2ccccc2C(C)(C)C12CC(CCl)=NO2 (stereo not given) | 40µM* | -9% | 4% | -10%
O=C(N/N=C/c1ccccn1)c1cc(C2CC2)nc2ccccc12 | -3% | 2% | 8% | -16%
O=C(CCN1CCCCC1)c1ccc2c(c1)OCO2 | 0.28µM* | 0% | -1% | -34%
O=C1C2=C(S[C@@H]3O[C@H](CO)[C@@H](O)[C@H](O)[C@H]3O2)C(=O)c2ccccc21 | . | . | -19% | .
Cc1cc(C)n(-c2ccc(C(=O)N3CC(C)OC(C)C3)cc2)n1 (stereo not given) | 23% | 2% | 3% | -22%
SMILES | Sm TGR block | AmpC detergent | Giardia FBPA inh | AmpC no deterg
Cc1cccc(C)c1N(CC(=O)Nc1cc(Cl)ccc1Oc1ccccc1)S(C)(=O)=O | 2% | ? | -8% | 0.16µM*
COc1ccc(OC)c(NC(=O)CSC2=Nc3ccccc3C3=NC(CCC(=O)NCc4ccccc4)C(=O)N23)c1 (stereo not given) | 1% | -9% | . | .
O=C(COc1ccc(F)cc1Br)NCc1nnc2ccccn12 | . | . | . | -15%
Cc1cc(C)cc(NC(=S)NC2CC3CCCC(C2)N3C2CCCC2)c1 (stereo not given) | 13µM* | 7% | 1% | 1%
COc1ccc(-n2c(Cc3cccn3C)nnc2SCC(=O)NCc2ccco2)cc1 | 56µM* | ? | 4% | 54%
CCCC(=O)OCCNc1cc(SCCC(=O)OC)c2nonc2c1[N+](=O)[O-] | 3.5µM* | -1% | -26% | 17%
COC(=O)c1ccc(C2c3c(oc4ccccc4c3=O)C(=O)N2CCCN2CCOCC2)cc1 (stereo not given) | 25µM* | -18% | -6% | 31%
Cc1cc(NC(=O)CCOc2ccc(F)cc2)no1 | 0.71µM* | 6% | 2% | -34%

Screening data from PubChem.
